Measurements published in PubChem BioAssay (NCI).
The panel holds about 79,000 compounds, 15% with a hit somewhere; the sample as a whole holds those more often. Unmarked numbers belong to inactive results. Activity calls are given as the source filed them. No stated cut-off is given here; in the data, active means growth inhibition above about 70%; inactive means the rest.

Assays:
[1] = NCI Yeast Anticancer Drug Screen. Data for the rad50 strain (AID 155);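 further: 0% = growth of vehicle-only cultures of the same strain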; settings: S. cerevisiae rad50 strain growth inhibition, hits give high values
Outline: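 Compounds were tested on a yeast strain with an engineered DNA damage repair alteration; the reported value is growth inhibition normalised to vehicle treatment.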

[2] = NCI Yeast Anticancer Drug Screen. Data for the mec2-1 strain (AID 157); settings: S. cerevisiae mec2-1 strain, hits give high values
Outline: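 Vehicle-treated cultures served as reference for growth inhibition of compound-exposed mec2-1 yeast.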

[3] = NCI Yeast Anticancer Drug Screen. Data for the sgs1 mgt1 strain (AID 161);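 further: 0% = growth of cultures given vehicle only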; settings: S. cerevisiae sgs1 mgt1 strain, hits give high values
Outline: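 Inhibition of yeast growth, normalised to vehicle-treated controls, is reported for a strain bearing genetic alterations in DNA damage repair.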

[4] = NCI Yeast Anticancer Drug Screen. Data for the cln2 rad14 strain (AID 165);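 further: 0% = growth equal to vehicle treated cultures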; settings: S. cerevisiae cln2 rad14 strain, hits give high values
Outline: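 Each compound was tested on cln2 rad14 yeast. Inhibition of growth was calculated against vehicle-exposed controls.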

[5] = NCI Yeast Anticancer Drug Screen. Data for the bub3 strain (AID 167); settings: S. cerevisiae bub3 mutant strain, hits give high values
Outline: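 Growth of a checkpoint-deficient yeast mutant is measured after compound exposure. Values represent inhibition relative to vehicle.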

[6] = NCI Yeast Anticancer Drug Screen. Data for the mlh1 rad18 strain (AID 175); settings: S. cerevisiae mlh1 rad18 strain growth inhibition, hits give high values
Outline: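 Vehicle-treated cultures served as the reference for growth inhibition in a yeast strain carrying DNA damage repair alterations exposed to each compound.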

[7] = at 5.0 µM (retest, dose inferred, filed as 0.5)
[8] = at 50.0 µM (retest, dose inferred, filed as 5.0)

Compound | growth inhibition [1, 7] [%] | growth inhibition [1, 8] | growth inhibition ([1]; at 50.0 µM) | growth inhibition [2, 7] [%] | growth inhibition [2, 8] | growth inhibition ([2]; at 50.0 µM) | growth inhibition [3, 7] [%] | growth inhibition [3, 8] | growth inhibition ([3]; at 50.0 µM) | growth inhibition [4, 7] [%] | growth inhibition [4, 8] [%] | growth inhibition ([4]; at 50.0 µM) | growth inhibition [5, 7] [%] | growth inhibition [5, 8] | growth inhibition ([5]; at 50.0 µM) | growth inhibition [6, 7] [%] | growth inhibition [6, 8] | growth inhibition ([6]; at 50.0 µM)
COc1ccc2nc3cc(Cl)ccc3c(NCCCN(Cc3cc(OC)c(OC)c(OC)c3)Cc3cc(OC)c(OC)c(OC)c3)c2c1 | 45 | 72% (active) | 62.4% | 29 | 58% | 34.6% | 38 | 62% | 45.6% | 32 | 43 | 33.4% | 37 | 83% (active) | 56.6% | 48 | 80% (active) | 73.5% (active)
COc1cc(OC)c(C2CC(C)(OC)Oc3cc4c(cc32)OCO4)c(OC)c1 (configuration not stated) | 4 | 10% | 4.35% | 6 | 3% | 17.1% | 2 | 12% | 3.8% | 5 | -4 | 5.45% | 0 | -1% | -2.6% | 5 | 19% | 27.9%
CCCCCCCCCCCCCCOCCS(=O)(=O)O | 18 | 83% (active) | 70.8% (active) | -9 | 69% | 52.4% | 16 | 80% (active) | 78.8% (active) | -12 | 61 | 38.4% | 6 | 85% (active) | 29.8% | 7 | 83% (active) | 79.4% (active)
O=[N+]([O-])c1ccc(NS(=O)(=O)c2ccccc2)c(NS(=O)(=O)c2ccccc2)c1 | 15 | 75% (active) | 81.5% (active) | 14 | 76% (active) | 73.4% (active) | 20 | 81% (active) | 83.2% (active) | 27 | 32 | 82.1% (active) | 6 | 43% | 80.1% (active) | 11 | 90% (active) | 71.7% (active)
